Key:
Assay in all cases: log2 ratio of Biotin-Ahx-Ub-VS probe labelling (fragment/DMSO); higher = less target engagement (more negative = stronger competition), active = hit call of the paper (q ≤ 0.05, log2 ratio ≤ -1)
Settings in all cases: compound concentration: 200 uM; treatment time: 3 h
USP19 = target: T1, USP19 (UniProt O94966)
T1 sequence (whole entry): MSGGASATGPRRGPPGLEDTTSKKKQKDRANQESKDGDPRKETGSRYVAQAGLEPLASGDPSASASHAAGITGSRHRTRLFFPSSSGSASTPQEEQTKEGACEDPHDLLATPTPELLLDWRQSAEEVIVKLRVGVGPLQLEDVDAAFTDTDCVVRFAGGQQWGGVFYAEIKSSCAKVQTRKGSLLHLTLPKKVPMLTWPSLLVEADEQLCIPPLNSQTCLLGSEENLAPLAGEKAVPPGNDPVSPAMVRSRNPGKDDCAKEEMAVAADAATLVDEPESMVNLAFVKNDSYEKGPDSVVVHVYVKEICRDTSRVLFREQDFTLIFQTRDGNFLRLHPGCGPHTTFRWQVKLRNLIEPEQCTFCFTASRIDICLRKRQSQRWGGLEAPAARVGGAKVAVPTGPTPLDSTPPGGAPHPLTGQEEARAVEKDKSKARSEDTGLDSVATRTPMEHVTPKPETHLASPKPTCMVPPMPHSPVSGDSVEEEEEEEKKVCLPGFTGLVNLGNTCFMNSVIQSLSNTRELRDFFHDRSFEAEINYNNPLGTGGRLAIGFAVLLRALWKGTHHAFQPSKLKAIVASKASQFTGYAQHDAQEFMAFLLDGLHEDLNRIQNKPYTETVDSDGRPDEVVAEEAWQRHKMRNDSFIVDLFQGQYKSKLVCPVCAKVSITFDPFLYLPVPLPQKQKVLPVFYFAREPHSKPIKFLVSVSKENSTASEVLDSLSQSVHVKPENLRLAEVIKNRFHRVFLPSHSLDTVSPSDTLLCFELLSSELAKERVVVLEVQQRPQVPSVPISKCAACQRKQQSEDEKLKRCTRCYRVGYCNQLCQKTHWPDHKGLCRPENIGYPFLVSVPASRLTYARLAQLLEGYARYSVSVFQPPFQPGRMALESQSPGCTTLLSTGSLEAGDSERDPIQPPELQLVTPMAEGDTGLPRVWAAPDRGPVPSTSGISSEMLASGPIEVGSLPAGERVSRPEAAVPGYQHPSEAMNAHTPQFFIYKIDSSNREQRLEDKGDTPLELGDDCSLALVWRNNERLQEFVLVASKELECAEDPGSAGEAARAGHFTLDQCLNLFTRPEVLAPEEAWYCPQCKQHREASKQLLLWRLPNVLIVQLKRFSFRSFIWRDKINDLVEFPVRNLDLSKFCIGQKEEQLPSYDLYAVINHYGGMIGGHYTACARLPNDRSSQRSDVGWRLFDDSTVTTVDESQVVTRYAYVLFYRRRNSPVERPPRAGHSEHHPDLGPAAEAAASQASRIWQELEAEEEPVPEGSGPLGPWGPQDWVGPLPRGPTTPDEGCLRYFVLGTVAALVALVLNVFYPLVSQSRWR
How it was run: (§1)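 Each value is an average log2 ratio of fragment to vehicle, tested by unpaired t-test. The underlying Spectronaut label-free quantities were global-median-normalised, and only proteins with ≥2 unique peptides were included. Triplicate HEK293T lysate samples (495 µg) were exposed to fragment at 200 µM or vehicle for 3 h, then to Biotin-Ahx-Ub-VS at 0.5 µM final for 1 h, before NeutrAvidin enrichment of labelled DUBs, LysC and trypsin digestion, and diaPASEF LC-MS/MS.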

USP22 = target: T2, USP22 (UniProt Q9UPT9)
T2 sequence (whole entry): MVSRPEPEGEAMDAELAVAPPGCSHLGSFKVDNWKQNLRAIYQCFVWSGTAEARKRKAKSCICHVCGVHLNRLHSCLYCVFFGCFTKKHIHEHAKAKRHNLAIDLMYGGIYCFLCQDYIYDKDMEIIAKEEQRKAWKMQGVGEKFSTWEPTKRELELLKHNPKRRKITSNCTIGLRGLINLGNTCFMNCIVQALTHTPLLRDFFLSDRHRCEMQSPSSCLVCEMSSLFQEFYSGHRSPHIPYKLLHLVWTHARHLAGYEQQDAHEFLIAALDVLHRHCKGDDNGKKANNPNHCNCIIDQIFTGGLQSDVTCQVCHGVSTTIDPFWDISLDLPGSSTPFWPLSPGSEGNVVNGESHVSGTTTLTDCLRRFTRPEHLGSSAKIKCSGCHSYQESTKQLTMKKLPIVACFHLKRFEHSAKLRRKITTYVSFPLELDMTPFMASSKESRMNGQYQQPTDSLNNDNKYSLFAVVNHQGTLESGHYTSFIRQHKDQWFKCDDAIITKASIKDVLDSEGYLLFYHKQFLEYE
How it was run: as §1

USP24 = USP24 (UniProt Q9UPU5)
How it was run: as §1

USP25 = target: T3, USP25 (UniProt Q9UHP3)
T3 sequence (whole entry): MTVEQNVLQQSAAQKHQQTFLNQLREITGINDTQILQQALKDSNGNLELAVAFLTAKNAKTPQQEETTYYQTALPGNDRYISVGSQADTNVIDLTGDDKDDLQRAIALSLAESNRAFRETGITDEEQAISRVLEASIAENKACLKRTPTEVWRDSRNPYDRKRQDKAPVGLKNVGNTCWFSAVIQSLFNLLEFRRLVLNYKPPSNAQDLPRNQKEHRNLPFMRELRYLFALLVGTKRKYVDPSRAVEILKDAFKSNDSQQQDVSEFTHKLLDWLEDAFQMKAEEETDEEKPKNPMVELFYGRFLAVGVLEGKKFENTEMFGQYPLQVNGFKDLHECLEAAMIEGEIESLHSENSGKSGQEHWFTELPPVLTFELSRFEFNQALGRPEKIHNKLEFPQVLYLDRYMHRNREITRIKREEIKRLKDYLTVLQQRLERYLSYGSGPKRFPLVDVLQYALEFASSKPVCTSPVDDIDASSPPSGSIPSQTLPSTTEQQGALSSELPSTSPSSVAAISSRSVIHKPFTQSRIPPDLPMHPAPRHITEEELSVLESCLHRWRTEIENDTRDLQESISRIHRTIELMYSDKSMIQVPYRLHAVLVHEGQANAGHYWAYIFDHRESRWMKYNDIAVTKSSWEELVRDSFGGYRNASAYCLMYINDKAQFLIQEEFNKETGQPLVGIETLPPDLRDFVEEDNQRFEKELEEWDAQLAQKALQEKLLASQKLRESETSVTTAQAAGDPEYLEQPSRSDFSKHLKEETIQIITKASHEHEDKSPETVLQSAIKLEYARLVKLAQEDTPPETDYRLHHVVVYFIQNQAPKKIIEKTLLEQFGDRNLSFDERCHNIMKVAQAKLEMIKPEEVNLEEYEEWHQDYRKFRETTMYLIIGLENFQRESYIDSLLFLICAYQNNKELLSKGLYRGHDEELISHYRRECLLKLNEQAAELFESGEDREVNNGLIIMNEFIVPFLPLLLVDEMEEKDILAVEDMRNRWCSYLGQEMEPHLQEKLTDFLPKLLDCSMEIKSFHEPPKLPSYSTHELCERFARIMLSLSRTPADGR
How it was run: as §1

USP28 = target: T4, USP28 (UniProt Q96RU2)
T4 sequence (whole entry): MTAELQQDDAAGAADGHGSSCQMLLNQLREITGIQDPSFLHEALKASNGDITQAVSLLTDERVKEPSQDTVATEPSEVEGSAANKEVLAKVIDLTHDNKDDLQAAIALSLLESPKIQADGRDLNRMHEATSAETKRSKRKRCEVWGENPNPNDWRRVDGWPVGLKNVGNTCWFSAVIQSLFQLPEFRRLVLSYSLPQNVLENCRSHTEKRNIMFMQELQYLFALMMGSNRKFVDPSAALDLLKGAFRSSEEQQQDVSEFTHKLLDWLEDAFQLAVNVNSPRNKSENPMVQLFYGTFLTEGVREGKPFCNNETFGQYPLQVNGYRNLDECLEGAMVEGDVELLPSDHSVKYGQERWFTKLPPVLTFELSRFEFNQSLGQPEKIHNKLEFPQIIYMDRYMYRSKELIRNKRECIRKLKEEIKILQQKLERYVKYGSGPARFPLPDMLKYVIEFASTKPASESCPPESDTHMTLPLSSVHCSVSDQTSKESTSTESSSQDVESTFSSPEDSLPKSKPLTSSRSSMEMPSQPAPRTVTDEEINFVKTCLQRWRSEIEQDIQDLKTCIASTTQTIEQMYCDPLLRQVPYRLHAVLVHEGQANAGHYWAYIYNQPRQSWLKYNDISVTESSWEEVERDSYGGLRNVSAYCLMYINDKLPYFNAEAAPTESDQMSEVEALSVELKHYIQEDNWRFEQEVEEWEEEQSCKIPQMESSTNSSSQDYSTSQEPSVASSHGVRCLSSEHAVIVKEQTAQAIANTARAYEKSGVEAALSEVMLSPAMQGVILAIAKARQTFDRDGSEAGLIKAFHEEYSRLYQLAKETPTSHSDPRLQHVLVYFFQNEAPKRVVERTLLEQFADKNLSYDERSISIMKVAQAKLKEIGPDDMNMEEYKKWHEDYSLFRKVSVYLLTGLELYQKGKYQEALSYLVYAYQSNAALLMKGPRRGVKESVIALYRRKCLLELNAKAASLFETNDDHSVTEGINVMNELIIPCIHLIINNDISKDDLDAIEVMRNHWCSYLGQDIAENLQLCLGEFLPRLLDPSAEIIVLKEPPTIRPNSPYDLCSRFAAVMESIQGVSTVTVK
How it was run: as §1

Measured: log2 ratio of Biotin-Ahx-Ub-VS probe labelling

USP24, sequence (Q9UPU5 whole entry): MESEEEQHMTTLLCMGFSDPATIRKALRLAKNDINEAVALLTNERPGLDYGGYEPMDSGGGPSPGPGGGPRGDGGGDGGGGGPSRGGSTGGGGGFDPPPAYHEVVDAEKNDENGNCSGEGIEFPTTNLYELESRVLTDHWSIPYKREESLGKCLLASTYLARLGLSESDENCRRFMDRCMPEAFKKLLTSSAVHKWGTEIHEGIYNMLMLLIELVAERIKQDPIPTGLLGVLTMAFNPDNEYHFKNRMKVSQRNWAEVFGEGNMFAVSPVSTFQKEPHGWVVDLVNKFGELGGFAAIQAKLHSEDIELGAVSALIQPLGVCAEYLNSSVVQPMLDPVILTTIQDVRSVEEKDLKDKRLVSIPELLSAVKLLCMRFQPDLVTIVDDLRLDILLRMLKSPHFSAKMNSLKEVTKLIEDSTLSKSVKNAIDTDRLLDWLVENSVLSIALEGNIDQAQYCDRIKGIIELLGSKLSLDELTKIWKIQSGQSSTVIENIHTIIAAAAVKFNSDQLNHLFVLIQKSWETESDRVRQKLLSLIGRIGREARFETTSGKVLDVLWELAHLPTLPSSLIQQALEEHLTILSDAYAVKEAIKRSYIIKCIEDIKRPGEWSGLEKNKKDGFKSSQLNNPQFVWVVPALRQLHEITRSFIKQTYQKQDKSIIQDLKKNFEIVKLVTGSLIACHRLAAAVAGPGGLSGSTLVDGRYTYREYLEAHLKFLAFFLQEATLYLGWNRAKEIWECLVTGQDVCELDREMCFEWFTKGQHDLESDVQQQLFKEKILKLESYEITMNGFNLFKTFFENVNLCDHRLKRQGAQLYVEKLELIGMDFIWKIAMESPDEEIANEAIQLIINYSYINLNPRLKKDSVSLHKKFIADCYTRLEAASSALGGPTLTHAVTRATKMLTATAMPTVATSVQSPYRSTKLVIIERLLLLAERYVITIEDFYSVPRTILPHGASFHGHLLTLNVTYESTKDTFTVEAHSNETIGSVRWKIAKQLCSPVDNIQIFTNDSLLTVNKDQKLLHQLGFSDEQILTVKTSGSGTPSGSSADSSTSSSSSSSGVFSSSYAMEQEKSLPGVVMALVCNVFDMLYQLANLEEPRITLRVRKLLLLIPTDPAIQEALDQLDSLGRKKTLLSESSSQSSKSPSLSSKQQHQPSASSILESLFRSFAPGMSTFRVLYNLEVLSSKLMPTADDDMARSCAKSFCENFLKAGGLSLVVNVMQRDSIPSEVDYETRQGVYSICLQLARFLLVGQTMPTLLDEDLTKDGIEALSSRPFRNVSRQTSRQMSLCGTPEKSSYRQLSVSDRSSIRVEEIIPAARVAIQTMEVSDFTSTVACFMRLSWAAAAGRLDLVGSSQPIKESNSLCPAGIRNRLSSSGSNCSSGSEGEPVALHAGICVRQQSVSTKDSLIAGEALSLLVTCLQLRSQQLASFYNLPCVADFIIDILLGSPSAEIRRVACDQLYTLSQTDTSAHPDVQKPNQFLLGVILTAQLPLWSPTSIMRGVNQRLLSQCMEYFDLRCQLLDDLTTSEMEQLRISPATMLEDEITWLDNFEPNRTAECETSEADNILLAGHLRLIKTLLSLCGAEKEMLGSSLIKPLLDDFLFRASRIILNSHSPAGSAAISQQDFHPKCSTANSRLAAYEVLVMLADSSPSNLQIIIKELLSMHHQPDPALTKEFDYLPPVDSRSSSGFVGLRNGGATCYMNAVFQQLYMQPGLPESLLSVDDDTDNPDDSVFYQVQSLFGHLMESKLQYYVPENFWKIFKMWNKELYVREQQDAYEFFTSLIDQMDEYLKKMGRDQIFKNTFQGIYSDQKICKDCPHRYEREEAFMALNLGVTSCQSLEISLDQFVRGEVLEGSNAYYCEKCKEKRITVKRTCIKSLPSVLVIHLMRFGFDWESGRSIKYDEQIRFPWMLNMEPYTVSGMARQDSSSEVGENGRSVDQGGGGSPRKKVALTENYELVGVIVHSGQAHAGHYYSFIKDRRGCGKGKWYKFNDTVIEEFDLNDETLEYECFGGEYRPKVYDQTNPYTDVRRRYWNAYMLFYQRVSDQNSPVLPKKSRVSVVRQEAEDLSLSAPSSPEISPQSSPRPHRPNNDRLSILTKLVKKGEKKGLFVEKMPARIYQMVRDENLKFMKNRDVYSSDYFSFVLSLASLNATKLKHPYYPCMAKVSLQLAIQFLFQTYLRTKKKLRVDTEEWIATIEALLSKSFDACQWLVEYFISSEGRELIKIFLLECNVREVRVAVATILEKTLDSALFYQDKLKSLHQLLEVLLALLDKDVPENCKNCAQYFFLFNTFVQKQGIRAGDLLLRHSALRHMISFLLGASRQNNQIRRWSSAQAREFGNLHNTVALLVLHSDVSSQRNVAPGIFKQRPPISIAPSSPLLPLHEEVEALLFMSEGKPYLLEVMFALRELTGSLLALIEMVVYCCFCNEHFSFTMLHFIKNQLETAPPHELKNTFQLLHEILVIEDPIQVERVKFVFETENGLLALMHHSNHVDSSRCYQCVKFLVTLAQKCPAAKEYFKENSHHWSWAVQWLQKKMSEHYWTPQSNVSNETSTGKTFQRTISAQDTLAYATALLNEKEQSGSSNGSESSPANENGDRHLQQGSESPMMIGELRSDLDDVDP

O=C(CCl)NCc1ccc(Cl)cc1
inactive: USP19 -0.0819 | USP22 -0.199 | USP24 -0.0304 | USP25 -0.395 | USP28 -0.414

Reference: the supplement of paper PMC11732987, “Enantioselective OTUD7B fragment discovery through chemoproteomics screening and high-throughput optimisation” (Communications Chemistry, 2025)
